# Bioassay records deposited in PubChem BioAssay by National Center for Advancing Translational Sciences (NCATS).
# HepG2 tox – counter-screen for TGF-b inhibitors: cytotoxicity in HepG2 cells. HepG2 CAGA-GFP viability, ATP luminescence, 18 h. Potency, µM (titrated, usually from 46.1 µM), for inactives: top-dose activity change, negative = cytotoxicity, most hits filed as cytotoxic. actives 0.76% (n = 410,000). AID 588856
#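 CellTiter-Glo luminescence gave cytotoxicity after 18 hours at 37 degrees C. The cells were HepG2 CAGA-GFP in 1% FBS DMEM, stimulated with 500 pg/mL TGF-beta after compound addition. %Activity was normalised to no-cell wells (complete cell-killing) and DMSO (no toxicity), and curves were fitted and classified.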
# TDP1 cell CPT – DT40-hTDP1 cell growth loss with CPT | chicken DT40 Tdp1-/-;hTDP1 cells + 20 nM CPT, ATP luminescence, 48 h | Potency, µM (top dose mostly 46.2 µM), inactives show at the top dose activity change, negative = growth inhibition, hits mostly inhibitors | actives 12% (n = 420,000) | AID 686979; also: % is scaled to controls: 0 for no effect and ±100 for the full control effect; nearly all actives have a fitted effect of over 55% in size
#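 Cell growth measured by CellTiter-Glo luminescence after a minimum 48 h, 37 C compound exposure with 20 nM CPT in Tdp1-knockout DT40 cells stably expressing hTDP1, seeded 400/well; qHTS titration format.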
# DT40 TDP1 no CPT – qHTS for Inhibitors of human tyrosyl-DNA phosphodiesterase 1 (TDP1): qHTS in cells in absence of CPT | AID 686978, 2013 | DT40 Tdp1-/- hTDP1 cells, no CPT, ATP luminescence, 48 h | Potency, µM (highest dose often 46.2 µM), inactives show at the highest dose activity change, negative = growth inhibition, usual class: inhibitors | actives 15% (n = 420,000); also: % is scaled to controls: 0 for no effect and ±100 for the full control effect; nearly all actives have a fitted effect of over 55% in size
#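 A cellular qHTS used chicken DT40 cells lacking endogenous Tdp1 but carrying stably transfected human TDP1. Compounds were applied without camptothecin, and cell growth kinetics were judged by ATP-dependent luminescence after ≥48 hr.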
# TGFb SMAD3 inh – TGF-b pathway inhibition | HepG2 CAGA-GFP TGF-b/SMAD3 reporter, GFP fluorescence, 18 h; TGF-beta stimulated, 500 pg/mL final | Potency, µM (highest dose often 46.1 µM), inactives show at the highest dose activity, negative = inhibition, actives largely listed as inhibitors | actives 1.2% (n = 410,000) | AID 588855; also: % is scaled to controls: 0 for no effect and ±100 for the full control effect; nearly all actives have a fitted effect of over 65% in size
#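 HEPG2 CAGA-GFP reporter cells (1000/well, DMEM with 1% FBS) received compounds, then recombinant TGF-beta at 500 pg/mL final for 18 hours at 37 degrees C. Per-cell GFP summed per well was normalised to unstimulated and stimulated DMSO controls before curve fitting.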
# HT1080 IDH1KD tx – toxicity to HT-1080 IDH1 knockdown cells (counter line). HT-1080 IDH1 knockdown viability, ATP luminescence, 48 h. Potency, µM (titrated, usually from 46.1 µM), for inactives: at the top dose activity, negative = toxicity, usual class: cytotoxic. actives 2% (n = 360,000);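 also: 0% = DMSO wells and -100% = cell-free medium wells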
#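 Cytotoxicity counter-line: IDH1KD HT-1080, 48 h, CellTiter-Glo. Curves classed by r2, magnitude and activity.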
# HT1080NT lethal – kills 2HG-producing HT-1080-NT fibrosarcoma cells | HT-1080-NT fibrosarcoma viability, CellTiter-Glo ATP luminescence, 48 h | Potency, µM (highest dose often 46.1 µM), for the others: top-dose activity, negative = less viability, usual class: cytotoxic | actives 1.6% (n = 360,000);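 also: NT is the 2HG producing partner of a matched IDH1 knockdown line; 0% = DMSO-treated cells and -100% = media-only wells without cells; nearly all actives have a fitted effect of over 55% in size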
#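 Fibrosarcoma NT cells, 750 per well in 5% FBS RPMI, were exposed to compound for 48 hours. Viability: CellTiter-Glo luminescence.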
# * = called active by the depositor; ? = inconclusive; . = no result given. In the library only some 17% were active in any assay of this set; here they are far more common. Calls follow the shape of the dose curve; as a rule, active = well fitted curve in the direction sought with a large enough effect; inconclusive = small, poorly fitted or top-dose-only effect, or another doubt; inactive = no such curve, though single readings can be large; an effect the other way counts as inactive or inconclusive. Potency is read from the fitted curve at half-maximal effect.
SMILES,HepG2 tox,TDP1 cell CPT,DT40 TDP1 no CPT,TGFb SMAD3 inh,HT1080 IDH1KD tx,HT1080NT lethal
CC(C)CN(CCNC(=O)c1cn(C)c2ccc(S(=O)(=O)N3CCCCCC3)cc2c1=O)CC(C)C,7%,7%,-28%,-2%,.,.
CCc1ccc(OC)c(S(=O)(=O)Nc2ccc(Cc3ccncc3)cc2)c1,-19%,7.3µM*,8.2µM*,?,?,?
O=C1C=C(C#Cc2ccccc2)C[C@@H](c2ccc(F)cc2)C1,-100%,4.6µM*,4.6µM*,?,-16%,?
Cc1ccc(S(=O)(=O)N2CCCC2CNC(=O)C(=O)NC2CC2)cc1 (stereo not drawn),-3%,11%,-20%,1%,0%,14%
Cn1cc([N+](=O)[O-])c(C(=O)Nc2ccc(-c3nc4ccccc4[nH]3)cc2)n1,-21%,6%,?,?,?,?
CC(C)(C)N1C(=O)c2ccccc2NC(=O)C1C(=O)NCCc1ccccc1 (stereo not drawn),.,1%,?,.,3%,11%
Cc1ccc(/C=C/C(=O)c2ccc([N+](=O)[O-])o2)cc1,-19%,1.6µM*,2.1µM*,7.9µM*,3.7µM*,12µM*
Cc1cc(CNC(=O)COc2ccccc2F)c2ccccc2n1,-24%,15µM*,?,8%,1%,-1%
COc1ccccc1NC(=O)c1cnc(SCC(=O)NCC2CCCO2)n(C)c1=O (stereo not drawn),-29%,10µM*,?,?,-23%,-40%
O=C(Nc1ccc(Cl)c(-c2nc3cc(Cl)ccc3o2)c1)c1cc2ccccc2o1,-5%,?,?,-1%,.,.
COc1ccc(S(=O)(=O)Nc2ccc(Cc3ccncc3)cc2)cc1OC,-8%,12µM*,15µM*,-13%,-21%,-22%
CCCCN(CC)CCCNC(=O)c1cc2c(=O)[nH]c3ccccc3c2s1,-22%,?,23µM*,-4%,?,?
CCOc1ccc(OCC)c(S(=O)(=O)NCCOC23CC4CC(CC(C4)C2)C3)c1,0%,?,13µM*,?,-29%,-3%
Clc1ccc(CCNc2ncnc3c2nnn3Cc2ccccc2)cc1,-5%,-22%,?,-8%,?,-5%
O=C(CCNC(=O)c1ccc(Cl)cc1)NCC(c1ccco1)N1CCCC1 (stereo not drawn),1%,4%,4%,-7%,7%,1%
CC1=Nc2ccccc2N=C(NC(=O)c2ccccc2)C1c1ccc(Cl)cc1 (stereo not drawn),-8%,?,21µM*,?,-12%,-24%
COCCNC(=O)CCc1c(C)n(C)c2cc(-c3cc(OC)c(OC)c(OC)c3)nn2c1=O,-5%,-6%,1%,0%,.,.
COc1ccc(-c2nnc(C3CCN(S(=O)(=O)c4ccccc4)CC3)o2)cc1,-27%,?,?,?,-6%,-11%
Cc1csc(CNC(=O)C2CCC(=O)N(CCc3cccc(F)c3)C2)n1 (stereo not drawn),-7%,13%,1%,5%,0%,15%
CCOC(=O)c1sc(NC(=O)CN2CC(C)OC(C)C2)nc1C (stereo not drawn),-6%,0%,-2%,-6%,-1%,3%
COc1ccc(NC(=O)CC2C(=O)N(c3ccc(F)cc3)C(=O)N2Cc2cccnc2)cc1 (stereo not drawn),-4%,?,-14%,3%,.,.
CNC(=O)c1c(NC(=O)CS(=O)(=O)c2ccc(Cl)cc2)sc(C)c1C,-17%,9.2µM*,?,?,-25%,-5%
CC1CCC(C(C)C)C(OC(=O)C[n+]2cc(-c3ccc(Cl)cc3)n3c2CCC3)C1 (stereo not drawn),-36%,2.9µM*,2.3µM*,11µM*,?,?
COc1ccc(/C=N/OCC(=O)N=Nc2c(O)[nH]c3ccc(Br)cc23)cc1OC,-6%,26µM*,23µM*,-13%,-10%,?
